Here are results for 43 sequences from article PMC12820563, “FoxP3 forms a head-to-head dimer in vivo and stabilizes its multimerization on adjacent microsatellites”.

Over roughly 16,000 sequences, “rpm ratio (pull-down/input)” has its median near 0.94; the highest 2% begin near 1.7. This is one part of a sample in which the highest values are shown more often than they occur.

The test concerns the target T1, MBP-FoxP1dN (Mus musculus, UniProt P58462 326-579).
T1 sequence: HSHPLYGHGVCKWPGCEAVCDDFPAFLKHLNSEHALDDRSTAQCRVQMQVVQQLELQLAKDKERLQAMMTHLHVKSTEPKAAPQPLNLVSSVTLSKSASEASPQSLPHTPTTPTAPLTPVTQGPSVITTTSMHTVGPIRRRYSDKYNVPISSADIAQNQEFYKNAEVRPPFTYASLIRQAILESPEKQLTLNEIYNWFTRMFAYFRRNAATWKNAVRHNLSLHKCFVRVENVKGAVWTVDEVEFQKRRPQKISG
The test can be described thus: PD-seq (MBP pull-down with sequencing); 20 mM Tris-HCl pH 7.5, 100 mM NaCl, 1.5 mM MgCl2, 0.4 uM protein, 0.1 uM dsDNA library, 30 min, room temperature, amylose pull-down; high values mean tight binding. Particulars: protein: recombinant; tags: His6-MBP; chain copies: 2; dsDNA, one strand shown. The method, boiled down:
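Amylose resin was used to capture complexes formed during 30 min at room temperature in Tris pH 7.5 buffer with NaCl and MgCl2 between 0.4 µM His6-MBP-tagged mouse FoxP3 or FoxP1 fragment lacking the N-terminus, expressed in E. coli, and 0.1 µM Klenow-filled double-stranded degenerate DNA library. After three washes, the DNA was released with proteinase K, barcoded by PCR and sequenced on Illumina. Binding is pooled-replicate reads-per-million enrichment, pull-down over input.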
Regarding “GATGATTGTTCTCCCAGCTGATGAATTGTATGACTCGAGTAAACAAATTTTCCTAATCTTTCTGTTCAAGCGCCATCTAC”, the binding signal is 0.974 RPM ratio (pull-down/input). Next, “GATGATTGTTCTCCCAGCTGATGAATTATGCGATTCGAGTAAACAAATTTTCCTAATCTTTCTGTTCAAGCGCCATCTAC”: 1.06 RPM ratio (pull-down/input); “GATGATTGTTCTCCCAGCTGATGAATTTGTTATATCGAGTAAACAAATTTTCCTAATCTTTCTGTTCAAGCGCCATCTAC”: 1.5 RPM ratio (pull-down/input); “GATGATTGTTCTCCCAGCTGATGAATTAGCCGTTTCGAGTAAACAAATTTTCCTAATCTTTCTGTTCAAGCGCCATCTAC”: 0.852 RPM ratio (pull-down/input). For the sequence “GATGATTGTTCTCCCAGCTGATGAATTATAGTAGTCGAGTAAACAAATTTTCCTAATCTTTCTGTTCAAGCGCCATCTAC”, the binding signal is 0.985 RPM ratio (pull-down/input). Next, “GATGATTGTTCTCCCAGCTGATGAATTGAGTGTATCGAGTAAACAAATTTTCCTAATCTTTCTGTTCAAGCGCCATCTAC”: 1.16 RPM ratio (pull-down/input); “GATGATTGTTCTCCCAGCTGATGAATTAGTATTTTCGAGTAAACAAATTTTCCTAATCTTTCTGTTCAAGCGCCATCTAC”: 2.28 RPM ratio (pull-down/input).

Take “GATGATTGTTCTCCCAGCTGATGAATTATATTTATCGAGTAAACAAATTTTCCTAATCTTTCTGTTCAAGCGCCATCTAC”: the binding signal is 2.43 RPM ratio (pull-down/input). For the sequence “GATGATTGTTCTCCCAGCTGATGAATTTGTATATTCGAGTAAACAAATTTTCCTAATCTTTCTGTTCAAGCGCCATCTAC”, the binding signal is 1.71 RPM ratio (pull-down/input). Turning to “GATGATTGTTCTCCCAGCTGATGAATTTGAGCTCTCGAGTAAACAAATTTTCCTAATCTTTCTGTTCAAGCGCCATCTAC”, the binding signal was 0.775 RPM ratio (pull-down/input).

As to “GATGATTGTTCTCCCAGCTGATGAATTTTTTAGATCGAGTAAACAAATTTTCCTAATCTTTCTGTTCAAGCGCCATCTAC”, the binding signal was 0.923 RPM ratio (pull-down/input). On to “GATGATTGTTCTCCCAGCTGATGAATTAACACGCTCGAGTAAACAAATTTTCCTAATCTTTCTGTTCAAGCGCCATCTAC”, for which the binding signal was 1.02 RPM ratio (pull-down/input). In the case of “GATGATTGTTCTCCCAGCTGATGAATTGTCCTCCTCGAGTAAACAAATTTTCCTAATCTTTCTGTTCAAGCGCCATCTAC”, the binding signal was 1.03 RPM ratio (pull-down/input). Consider “GATGATTGTTCTCCCAGCTGATGAATTACTTTATTCGAGTAAACAAATTTTCCTAATCTTTCTGTTCAAGCGCCATCTAC”, for which the binding signal is 1.15 RPM ratio (pull-down/input). Regarding “GATGATTGTTCTCCCAGCTGATGAATTGACGCCATCGAGTAAACAAATTTTCCTAATCTTTCTGTTCAAGCGCCATCTAC”, the binding signal was 1.24 RPM ratio (pull-down/input). As to “GATGATTGTTCTCCCAGCTGATGAATTATAATTCTCGAGTAAACAAATTTTCCTAATCTTTCTGTTCAAGCGCCATCTAC”, the binding signal was 0.978 RPM ratio (pull-down/input). Regarding “GATGATTGTTCTCCCAGCTGATGAATTGCAACAATCGAGTAAACAAATTTTCCTAATCTTTCTGTTCAAGCGCCATCTAC”, the binding signal was 1.91 RPM ratio (pull-down/input).

As to “GATGATTGTTCTCCCAGCTGATGAATTCTGTTGATCGAGTAAACAAATTTTCCTAATCTTTCTGTTCAAGCGCCATCTAC”, the binding signal was 2.26 RPM ratio (pull-down/input). As for “GATGATTGTTCTCCCAGCTGATGAATTTCTTCTTTCGAGTAAACAAATTTTCCTAATCTTTCTGTTCAAGCGCCATCTAC”, the binding signal is 1.01 RPM ratio (pull-down/input).

On to “GATGATTGTTCTCCCAGCTGATGAATTTGCGTTGTCGAGTAAACAAATTTTCCTAATCTTTCTGTTCAAGCGCCATCTAC”, for which the binding signal is 1.29 RPM ratio (pull-down/input). Consider “GATGATTGTTCTCCCAGCTGATGAATTGATGCACTCGAGTAAACAAATTTTCCTAATCTTTCTGTTCAAGCGCCATCTAC”, for which the binding signal is 1.72 RPM ratio (pull-down/input). With “GATGATTGTTCTCCCAGCTGATGAATTTGTTTATTCGAGTAAACAAATTTTCCTAATCTTTCTGTTCAAGCGCCATCTAC”, the binding signal is 2.89 RPM ratio (pull-down/input). Consider “GATGATTGTTCTCCCAGCTGATGAATTTGCTCCCTCGAGTAAACAAATTTTCCTAATCTTTCTGTTCAAGCGCCATCTAC”, for which the binding signal is 0.995 RPM ratio (pull-down/input). For the sequence “GATGATTGTTCTCCCAGCTGATGAATTTATTATTTCGAGTAAACAAATTTTCCTAATCTTTCTGTTCAAGCGCCATCTAC”, the binding signal is 1.6 RPM ratio (pull-down/input).

Turning to “GATGATTGTTCTCCCAGCTGATGAATTTATTATATCGAGTAAACAAATTTTCCTAATCTTTCTGTTCAAGCGCCATCTAC”, the binding signal is 1.22 RPM ratio (pull-down/input). “GATGATTGTTCTCCCAGCTGATGAATTGATCTTATCGAGTAAACAAATTTTCCTAATCTTTCTGTTCAAGCGCCATCTAC”: the binding signal was 1.08 RPM ratio (pull-down/input). Next, “GATGATTGTTCTCCCAGCTGATGAATTCACCTACTCGAGTAAACAAATTTTCCTAATCTTTCTGTTCAAGCGCCATCTAC”: 0.921 RPM ratio (pull-down/input). Next, “GATGATTGTTCTCCCAGCTGATGAATTAAGAGAATCGAGTAAACAAATTTTCCTAATCTTTCTGTTCAAGCGCCATCTAC”: 0.949 RPM ratio (pull-down/input). Take “GATGATTGTTCTCCCAGCTGATGAATTACTTTGGTCGAGTAAACAAATTTTCCTAATCTTTCTGTTCAAGCGCCATCTAC”: the binding signal was 0.952 RPM ratio (pull-down/input). Next, “GATGATTGTTCTCCCAGCTGATGAATTTAGATGCTCGAGTAAACAAATTTTCCTAATCTTTCTGTTCAAGCGCCATCTAC”: 1.78 RPM ratio (pull-down/input); “GATGATTGTTCTCCCAGCTGATGAATTGTTGGTTTCGAGTAAACAAATTTTCCTAATCTTTCTGTTCAAGCGCCATCTAC”: 1.89 RPM ratio (pull-down/input). Next, “GATGATTGTTCTCCCAGCTGATGAATTGTATTTATCGAGTAAACAAATTTTCCTAATCTTTCTGTTCAAGCGCCATCTAC”: 2.72 RPM ratio (pull-down/input).

“GATGATTGTTCTCCCAGCTGATGAATTTCTTATTTCGAGTAAACAAATTTTCCTAATCTTTCTGTTCAAGCGCCATCTAC”: the binding signal was 1.07 RPM ratio (pull-down/input). As to “GATGATTGTTCTCCCAGCTGATGAATTTTGACAATCGAGTAAACAAATTTTCCTAATCTTTCTGTTCAAGCGCCATCTAC”, the binding signal was 1.26 RPM ratio (pull-down/input). With “GATGATTGTTCTCCCAGCTGATGAATTAGACTGATCGAGTAAACAAATTTTCCTAATCTTTCTGTTCAAGCGCCATCTAC”, the binding signal was 0.851 RPM ratio (pull-down/input). Next, “GATGATTGTTCTCCCAGCTGATGAATTGATGATATCGAGTAAACAAATTTTCCTAATCTTTCTGTTCAAGCGCCATCTAC”: 1.21 RPM ratio (pull-down/input); “GATGATTGTTCTCCCAGCTGATGAATTGCCCCCATCGAGTAAACAAATTTTCCTAATCTTTCTGTTCAAGCGCCATCTAC”: 0.972 RPM ratio (pull-down/input); “GATGATTGTTCTCCCAGCTGATGAATTTTAGAGCTCGAGTAAACAAATTTTCCTAATCTTTCTGTTCAAGCGCCATCTAC”: 0.77 RPM ratio (pull-down/input).

As for “GATGATTGTTCTCCCAGCTGATGAATTGTGGGAATCGAGTAAACAAATTTTCCTAATCTTTCTGTTCAAGCGCCATCTAC”, the binding signal was 1.08 RPM ratio (pull-down/input). Next, “GATGATTGTTCTCCCAGCTGATGAATTGAAAATCTCGAGTAAACAAATTTTCCTAATCTTTCTGTTCAAGCGCCATCTAC”: 0.791 RPM ratio (pull-down/input); “GATGATTGTTCTCCCAGCTGATGAATTTTATATGTCGAGTAAACAAATTTTCCTAATCTTTCTGTTCAAGCGCCATCTAC”: 0.988 RPM ratio (pull-down/input); “GATGATTGTTCTCCCAGCTGATGAATTAAATCTGTCGAGTAAACAAATTTTCCTAATCTTTCTGTTCAAGCGCCATCTAC”: 0.778 RPM ratio (pull-down/input). For the sequence “GATGATTGTTCTCCCAGCTGATGAATTAATGCGCTCGAGTAAACAAATTTTCCTAATCTTTCTGTTCAAGCGCCATCTAC”, the binding signal was 1.26 RPM ratio (pull-down/input).
